An excerpt weighted towards active compounds, which were near 2.4% of everything screened.
FEN1 inh: qHTS Assay for the Inhibitors of Human Flap endonuclease 1 (FEN1); Recombinant FEN1 flap cleavage, fluorescence, 15 min; Potency, µM (highest dose often 114 µM), inactives show at the top dose activity change, negative = inhibition, most hits filed as inhibitors; P39748; actives 0.35% (n = 390,000); further: on the % scale 0 is the no-effect control and ±100 the full control effect; nearly all actives have a fitted effect of over 65% in size
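In this screen, 50 nM flap DNA substrate was added to 10 nM FEN1 pretreated with compound for 15 min at room temperature; cleavage was followed with reads at 0 and 15 min, and Hill fitting gave concentration–response parameters.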
Pol eta inh: qHTS for Inhibitors of Polymerase Eta; actives 1.2% (n = 390,000); DNA polymerase eta (Homo sapiens), Q9Y253; recombinant Pol eta, fluorescent DNA replication assay; Potency, µM (titrated, usually from 114 µM), inactives show top-dose activity change, negative = inhibition, actives largely listed as inhibitors; further: on the % scale 0 is the no-effect control and ±100 the full control effect
Target sequence (Q9Y253 whole entry, looked up): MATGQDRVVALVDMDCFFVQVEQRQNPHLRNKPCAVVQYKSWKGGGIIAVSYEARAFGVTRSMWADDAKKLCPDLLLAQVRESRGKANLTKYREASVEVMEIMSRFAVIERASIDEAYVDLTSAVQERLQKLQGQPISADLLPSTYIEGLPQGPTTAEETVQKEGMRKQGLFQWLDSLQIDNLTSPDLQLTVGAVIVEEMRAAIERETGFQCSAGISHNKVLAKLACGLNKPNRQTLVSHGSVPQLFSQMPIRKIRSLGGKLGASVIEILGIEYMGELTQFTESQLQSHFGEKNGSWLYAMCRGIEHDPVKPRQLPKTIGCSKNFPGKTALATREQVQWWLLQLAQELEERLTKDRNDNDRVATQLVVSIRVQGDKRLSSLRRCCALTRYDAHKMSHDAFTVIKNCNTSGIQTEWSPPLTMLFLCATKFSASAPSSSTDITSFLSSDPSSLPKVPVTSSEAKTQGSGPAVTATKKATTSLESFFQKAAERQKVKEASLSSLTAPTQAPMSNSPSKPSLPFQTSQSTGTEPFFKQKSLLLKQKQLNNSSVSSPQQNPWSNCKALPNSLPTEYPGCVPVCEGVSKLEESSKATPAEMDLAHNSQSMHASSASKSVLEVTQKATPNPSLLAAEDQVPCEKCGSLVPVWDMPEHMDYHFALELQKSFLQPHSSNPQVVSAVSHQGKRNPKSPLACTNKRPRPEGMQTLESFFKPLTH
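Pol eta at 10 nM preincubated with compounds 15 min at room temperature; reaction started with fluorescent substrate (50 nM final) and read kinetically at 0 and 10 min.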
POLK inh: qHTS for Inhibitors of Polymerase Kappa; DNA polymerase kappa (Homo sapiens), Q9UBT6; Potency, µM (series often up to 107 µM), for the others: at the highest dose activity, negative = inhibition, hits mostly inhibitors; actives 0.53% (n = 400,000); AID 588579, 2011; purified Pol kappa, fluorescent DNA synthesis assay, 10 min; further: on the % scale 0 is the no-effect control and ±100 the full control effect
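Readout: fluorescence, taken kinetically at 0 and 10 min. Conditions: 10 nM Pol kappa, 15 min RT compound preincubation, 50 nM substrate final. Controls: enzyme-free buffer wells.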
Pol iota inh: qHTS for Inhibitors of Polymerase Iota; actives 1% (n = 390,000); AID 588590, 2011; Potency, µM (top dose mostly 115 µM), for the others: at the top dose activity, negative = inhibition, hits mostly inhibitors; Pol iota fluorescent replication assay, 10 min
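Fluorescent replication assay read twice, at 0 min and 10 min after adding 50 nM (final) substrate. Enzyme (10 nM) and compounds were first incubated 15 min at room temperature; enzyme-free buffer wells were negative controls.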
Pol beta inh: qHTS Assay for Inhibitors of DNA Polymerase Beta | AID 485314, 2010 | Potency, µM (titrated, usually from 114 µM), for the others: top-dose activity change, negative = inhibition, most hits filed as inhibitors | actives 1.3% (n = 340,000) | Pol beta primer extension/strand displacement, fluorescence kinetic | P06746; further: on the % scale 0 is the no-effect control and ±100 the full control effect
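Human Pol beta at 10 nM; strand-displacement substrate 50 nM final. Compound exposure 15 min at room temperature before start, reaction 10 min at room temperature.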
WRN inhibitor: qHTS for Inhibitors of WRN Helicase. WRN helicase unwinding, fluorescent forked duplex, kinetic. actives 0.46% (n = 360,000). Potency, µM (top dose mostly 114 µM), without a hit: top-dose activity change, negative = inhibition, actives largely listed as inhibitors. Bifunctional 3'-5' exonuclease/ATP-dependent helicase WRN (Homo sapiens), Q14191; further: on the % scale 0 is the no-effect control and ±100 the full control effect; nearly all actives have a fitted effect of over 55% in size
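WRN at 20 nM final preincubated with compound 15 min at room temperature; reaction started with 100 nM fluorophore/quencher forked duplex oligonucleotide and 2 mM ATP final. Unwinding followed kinetically by red fluorescence (ex 525, em 598 nm).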
* marks the source's active call; other numbers are inactive results; ? = inconclusive; . = no result shown; [ ] = another dose, or the depositor's remark. The call rests on the fitted dose curve; in most records, active means well fitted curve in the direction sought with a large enough effect; inconclusive means small, poorly fitted or top-dose-only effect, or another doubt; inactive means no such curve, though single readings can be large; an effect the other way counts as inactive or inconclusive. Potency means the concentration at half of the fitted maximal effect.

SMILES | FEN1 inh | Pol eta inh | POLK inh | Pol iota inh | Pol beta inh | WRN inhibitor
O=C(CCCN1C(=O)/C(=C\c2cccs2)SC1=S)Nc1ccccc1O | . | -2% | . | . | . | -2%
CN1CCC(N(C)C(=O)/C=C/c2cn(-c3ccccc3)nc2-c2cccs2)CC1 | -19% | -4% | -8% | 49% | 2% | 5%
CCOC(=O)c1cn2ccc(C)cc2n1 | 3% | -17% | -6% | 12% | ? | 6%
O=C(CNC(=O)c1ccc(Br)cc1)N=Nc1c(O)[nH]c2ccc([N+](=O)[O-])cc12 | 6% | -17% | -13% | ? | ? | -24%
CCc1ccc2nc(N(CCCN(C)C)C(=O)c3ccc(S(=O)(=O)N(C)C4CCCCC4)cc3)sc2c1 | 79µM* | -23% | ? | -17% | -18% | -29%
NS(=O)(=O)c1ccc(NC(=O)COc2cccc3ccccc23)cc1 | -2% | 79µM* | -6% | 89µM* | -19% | ?
O=C1/C(=C\c2ccc(O)c(O)c2)Oc2cc(O)ccc21 | . | . | 4.7µM* | . | . | .
O=C(Nc1ccc(Cl)cc1)C1CCC(CNS(=O)(=O)c2ccc(Br)s2)CC1 (stereo unspecified) | -1% | -8% | 0% | 20% | -21% | .
Cc1c(CNC2CCC(C)CC2)c(C(=O)O)c(C)n1Cc1ccc(Cl)cc1 (stereo unspecified) | 16% | -17% | -8% | 38% | -14% | .
Cc1cc(C)cc(N2CCn3c2nc2c3c(=O)n(CCc3ccccc3)c(=O)n2C)c1 | 16% | -20% | 2% | 133% | 0% | .
CCN(CC)C(=O)COC(=O)c1cc(-c2ccc(OC)cc2)nc2ccccc12 | ? | 0% | -14% | -4% | 25% | -7%[57.1 µM]
O=C(COC(=O)CCCc1nc2ccccc2s1)Nc1ncc(Cl)cc1Cl | -2% | ? | 0% | 96% | 40µM* | -14%
CC(C)n1cc(/C=N/Nc2ccc(Cl)c(C(=O)O)c2)c2ccccc21 | . | . | . | . | 32µM* | .
O=[N+]([O-])c1cc2c(c([N+](=O)[O-])c1)Nc1ccccc1O2 | . | ? | . | . | . | -5%
O=C1C(Cl)=C(Nc2ccc3cn[nH]c3c2)C(=O)c2ccccc21 | ? | 50µM* | -25% | ? | ? | -35%
NC(=N\N=Cc1ccco1)/C(N)=N/N=Cc1ccco1 | -16% | 45µM* | -39% | ? | . | -34%
O=C(NN1C(=O)c2ccc(-c3ccc4c(c3)C(=O)N(NC(=O)c3cccnc3)C4=O)cc2C1=O)c1cccnc1 | -1% | 50µM* | -18% | 50µM* | ? | -32%
CC(C)(C)CC(C)(C)N=C1Nc2ccc(Cl)cc2NC12C[C@H]1CCC(=O)N3CC[C@@H](C2)[C@@H]13 (stereo partly specified) | ? | . | -16% | 36% | . | .
Cc1ccc(C)c(NC(=O)c2nc(S(=O)(=O)Cc3ccc(F)cc3)ncc2Cl)c1 | -7% | 89µM* | -6% | ? | 32µM* | .
Oc1ccccc1Oc1c(F)c(F)nc(N2CCCC2)c1F | -10% | -21% | -7%[60.1 µM] | ? | 45µM* | -16%
CCOc1ccc(C(=O)Nc2cc(NC(=O)c3ccco3)ccc2OC)cc1Br | 29% | -24% | -10%[60.1 µM] | -2% | -12% | .
CC(=O)Nc1cccc(OCC(=O)Nc2sccc2C(N)=O)c1 | -18% | ? | -31% | 50µM* | 0% | -2%[11.6 µM]
CCOCCCNC(=O)c1ccc(CS(=O)(=O)Cc2ccccc2F)o1 | -2% | ? | 89µM* | -19%[58.9 µM] | 2% | -8%
COc1ccc(OC)c(CNC(=O)c2ccc(NC(=O)c3nsc4ccccc34)cc2)c1 | -14% | -8% | -8%[60.1 µM] | 89µM* | 40% | .
O=C1NN(c2ccccc2)C(=O)/C1=C\c1cccc(OC(=O)c2cccs2)c1 | -6% | 28µM* | -28% | ? | 28µM* | ?
SMILES | FEN1 inh | Pol eta inh | POLK inh | Pol iota inh | Pol beta inh | WRN inhibitor
COc1ccc(N(Cc2cc(=O)[nH]c3ccccc23)C(=O)CCl)cc1 | -5% | 35µM* | 3% | 8% | 32% | 1%
CCOc1ccc(C(=O)N/N=C/c2cc([N+](=O)[O-])cs2)cc1 | 2% | 33% | -28% | 35µM* | 14µM* | -4%[11.6 µM]
COc1cccc(-c2n[nH]c(=S)n2Cc2ccco2)c1 | -13% | 35µM* | -94% | ? | ? | 5%[11.6 µM]
CC[C@]1(O)C[C@@H]2CN(CCc3c([nH]c4ccccc34)[C@@](C(=O)OC)(c3cc4c(cc3OC)N(C)C3[C@]45CCN4CC=C[C@](CC)(C45)[C@@H](OC(C)=O)[C@]3(O)C(=O)OC)C2)C1 (stereo partly specified) | . | . | 3%[19.4 µM] | . | . | .
Cc1c(NC(=O)c2ccc(N3CCCC3)c([N+](=O)[O-])c2)cccc1-c1nc2ccccc2s1 | -7% | 7% | 1% | 79µM* | 2% | 1%[11.6 µM]
N#CC(C#N)=C1C=CC=CN1/C(=C\c1ccco1)C(=O)c1ccc(Cl)cc1 | -14% | -13% | -19% | ? | 1% | 22µM*
Cc1cc(-c2ccc(S(=O)(=O)Nc3ccc(Cl)cc3C)cc2)on1 | 5% | -29% | -10% | 22% | -1% | .
Cc1ccccc1CNC(=O)Cn1ncn2nc(-c3cccs3)cc2c1=O | 89µM* | -12% | 1% | ? | 11% | .
COc1ccc(NC(=O)CSc2nc3c([nH]c4ccccc43)c(=O)n2-c2ccccc2)c(OC)c1 | 12% | -4% | -5%[60.1 µM] | 21% | -10% | .
CC(=O)c1ccc(NC2=NS(=O)(=O)c3ccccc32)cc1 | 7% | 4% | -24% | -8% | 1% | .
COc1ccc(OC)c(NS(=O)(=O)c2ccc(-c3cc(C)no3)s2)c1 | -10% | 6% | -17% | 14% | -9% | .
Nc1ccc2c(c1)-c1ccccc1S(=O)(=O)N2 | ? | 45µM* | ? | 14µM* | -2% | -33%
NC(=O)[C@@H]1CCCCNc2c(I)cc([N+](=O)[O-])cc2C(=O)N[C@@H](CCC(=O)O)C(=O)N[C@@H](CO)C(=O)N1 | -3% | 6.3µM* | 50µM* | 18µM* | 0% | ?
CC(C)CN1C(=O)c2ccc(C(=O)Nc3ccc(O)cc3C(=O)O)cc2C1=O | -7% | -8% | -6% | 112% | 16% | -22%
O=c1cc(-c2ccc(O)c(O)c2)oc2ccccc12 | . | . | 14µM* | . | . | .
O=c1c(-c2ccccc2)nc2cnc(N3CCOCC3)nc2n1CCc1ccccc1 | . | . | 3%[60.1 µM] | . | . | .
Cc1nn(CCCC(=O)NCc2ccc(F)cc2)c(C)c1[N+](=O)[O-] | 7% | -21% | -6% | 12% | ? | 7%

Compound activity as filed in PubChem.
